Bioassay records deposited in PubChem by National Center for Advancing Translational Sciences (NCATS).
The sample as a whole holds a higher share of hits than the screen did.
HT1080 IDH1KD tx: qHTS for induction of synthetic lethality in tumor cells producing 2HG: qHTS for the HT-1080-IDH1KD cell line; HT-1080 IDH1 knockdown viability, ATP luminescence, 48 h; Potency, µM (top dose mostly 46.1 µM), inactives show at the top dose activity, negative = toxicity, most hits filed as cytotoxic; hit rate 2% among 360,000; AID 686971, 2013;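 further: potency means the concentration at half of the fitted maximal effect; 0% = DMSO wells and -100% = cell-free medium wells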
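Assay cells: HT-1080 with IDH1 knockdown, 750 per well, RPMI/5% FBS. Exposure: 48 h at 37 °C following 2 h pre-incubation. Read: CellTiter-Glo luminescence; fitted concentration-response, curve class assigned.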
12-LOX inh: Primary qHTS assay for inhibitors of human arachidonate 12S-lipoxygenase (ALOX12): Round 2; Polyunsaturated fatty acid lipoxygenase ALOX12 (Homo sapiens), P18054; purified 12hLO, xylenol orange hydroperoxide absorbance; Potency, µM (doses to about 108 µM), inactives show at the top dose activity change, negative = inhibition, hits mostly inhibitors; hit rate 1.1% among 580,000; AID 1671190, 2021; further: potency means the concentration at half of the fitted maximal effect
Target sequence (P18054 whole entry, looked up): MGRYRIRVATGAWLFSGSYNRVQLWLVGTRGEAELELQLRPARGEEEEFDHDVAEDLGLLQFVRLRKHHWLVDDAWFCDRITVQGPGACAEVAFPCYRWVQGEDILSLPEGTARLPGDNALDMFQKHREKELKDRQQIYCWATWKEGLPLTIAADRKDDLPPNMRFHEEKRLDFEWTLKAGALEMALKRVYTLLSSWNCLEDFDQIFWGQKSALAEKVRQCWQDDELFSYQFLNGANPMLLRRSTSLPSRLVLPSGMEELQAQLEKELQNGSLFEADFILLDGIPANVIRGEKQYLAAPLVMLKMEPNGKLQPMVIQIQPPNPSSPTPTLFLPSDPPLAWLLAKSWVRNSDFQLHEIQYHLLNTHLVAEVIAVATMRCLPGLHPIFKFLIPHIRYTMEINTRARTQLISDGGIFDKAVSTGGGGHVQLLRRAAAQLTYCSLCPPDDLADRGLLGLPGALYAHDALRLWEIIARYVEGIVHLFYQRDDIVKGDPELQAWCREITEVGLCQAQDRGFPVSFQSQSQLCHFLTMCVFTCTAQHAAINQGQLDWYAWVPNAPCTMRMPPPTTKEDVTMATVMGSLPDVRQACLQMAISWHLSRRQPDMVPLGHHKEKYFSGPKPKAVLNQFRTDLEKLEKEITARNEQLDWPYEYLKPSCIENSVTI
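Purified human 12hLO at 150 nM in 25 mM Hepes, 0.01% Triton X-100, pH 7.0, preincubated 15 min at room temperature with compound. Reaction started with 40 uM arachidonic acid, 30 min at room temperature. Hydroperoxide measured by Fe-xylenol orange, 573/405 nm absorbance ratio.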
HT1080NT lethal: qHTS for induction of synthetic lethality in tumor cells producing 2HG: qHTS for the HT-1080-NT fibrosarcoma cell line; HT-1080-NT fibrosarcoma viability, CellTiter-Glo ATP luminescence, 48 h; Potency, µM (doses to about 46.1 µM), for the others: at the top dose activity, negative = less viability, usual class: cytotoxic; hit rate 1.6% among 360,000; AID 686970, 2013;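 further: NT is the 2HG producing partner of a matched IDH1 knockdown line; potency means the concentration at half of the fitted maximal effect; 0% = DMSO-treated cells and -100% = media-only wells without cells; nearly all actives have a fitted effect of over 55% in size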
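Viability by CellTiter-Glo luminescence after 48 h compound exposure at 37C of HT-1080-NT cells (750/well, RPMI, 5% FBS). % activity scaled between DMSO wells and medium-only wells, then curve-fitted and categorized by curve class.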
IL1B secr inh: qHTS for Inhibitors of Inflammasome Signaling: IL-1-beta AlphaLISA Primary Screen | THP-1 LPS/ATP IL-1B secretion, AlphaLISA, 16 h; hits give low values | hit rate 4.7% among 360,000 | activity change, % at 57.5 µM; in the data active means activity change below about -50%; inconclusive means mostly about -30% to -49%
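Secreted IL-1B measured by AlphaLISA bead assay after 16 h compound exposure of THP-1 cells; compounds (final up to 57.5 uM) added 1 h before LPS (250 ng/mL) and ATP (1.25 mM) stimulation; lower signal means less secretion.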
TDP1 cell noCPT: qHTS for Inhibitors of human tyrosyl-DNA phosphodiesterase 1 (TDP1): qHTS in cells in absence of CPT | DT40 Tdp1-/- hTDP1 cells, no CPT, ATP luminescence, 48 h | Potency, µM (top dose mostly 46.2 µM), for the others: at the top dose activity change, negative = growth inhibition, hits mostly inhibitors | hit rate 15% among 420,000; further: potency means the concentration at half of the fitted maximal effect; nearly all actives have a fitted effect of over 55% in size
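Chicken DT40 Tdp1-/- cells stably complemented with human TDP1 were seeded at 400 cells/well with DMSO in place of 20 nM camptothecin. After compound pinning, cells grew at least 48 hr at 37 °C; viability read by CellTiter-Glo luminescence.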
TDP1 cell CPT: qHTS for Inhibitors of human tyrosyl-DNA phosphodiesterase 1 (TDP1): qHTS in cells in presence of CPT | chicken DT40 Tdp1-/-;hTDP1 cells + 20 nM CPT, ATP luminescence, 48 h | Potency, µM (titrated, usually from 46.2 µM), without a hit: at the top dose activity change, negative = growth inhibition, hits mostly inhibitors | hit rate 12% among 420,000 | AID 686979, 2013; further: potency means the concentration at half of the fitted maximal effect; nearly all actives have a fitted effect of over 55% in size
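Chicken DT40 Tdp1-/- cells stably complemented with human TDP1 were seeded at 400 cells/well in medium containing 20 nM camptothecin, exposed to pin-transferred compounds, and grown at 37 °C for at least 48 hr. Viability was read as ATP luminescence.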
* = called active by the depositor; i = inactive; u = inconclusive; x = no result shown; [ ] = dose if it differs, or a comment. Unless noted, the call rests on the fitted dose curve; in most records, active means well fitted curve in the direction sought with a large enough effect; inconclusive means small, poorly fitted or top-dose-only effect, or another doubt; inactive means no such curve, though single readings can be large; an effect the other way counts as inactive or inconclusive. Unless noted, on the % scale 0 is the no-effect control and ±100 the full control effect.

SMILES	HT1080 IDH1KD tx	12-LOX inh	HT1080NT lethal	IL1B secr inh	TDP1 cell noCPT	TDP1 cell CPT
O=C(NCc1cccs1)c1cc(-c2cccc(C(F)(F)F)c2)c2nncn2n1	x	-6%[6.33 µM]	x	x	x	x
CC(C)c1ccc(/C=C/C(=O)N2CCN(C/C=C/c3ccccc3)CC2)cc1	x	15%	x	x	x	x
NC(=O)Cn1c(S(=O)(=O)Cc2ccccc2)nc2ccccc21	26%	u	u	21	20%	-9%
CC1=C(c2ccc(C)cc2)S(=O)(=O)NC1=NCc1ccccc1Cl	x	u	x	x	21µM*	23µM*
CC(=O)c1cccc(NC(=O)c2nc(-c3ccc(C)cc3)n3c2CCCCC3)c1	x	-3%	x	x	x	x
O=C(C1CCC1)N1CCCc2cc(S(=O)(=O)Nc3ccc(F)cc3)ccc21	x	5%	x	x	23µM*	u
Cc1cc2c(cc1C)CSC(c1ccccc1O)SC2	u	u	u	-15	u	u
CCN(CC(=O)NCc1cccs1)C(=O)c1ccc(S(=O)(=O)N(C)c2ccccc2)cc1	7%	11%	-2%	-4	u	u
CCOc1ccc2nc(N3CCC(C(=O)Nc4ccccc4CC)CC3)sc2c1	x	-19%	x	x	23µM*	u
CC(C)(C)c1ccc(N2C(=O)CSC2c2cccnc2)cc1 (stereo not drawn)	-1%	5%	1%	13	8.2µM*	u
COc1ccc(-c2c(C(F)(F)F)oc3cc(OCC(=O)OC(C)C)ccc3c2=O)cc1OC	x	8%	x	x	x	x
C[C@]1(CO)[C@H]2Cc3sc(NC(=O)c4ccco4)nc3[C@@H](CC(=O)NC3CCCC3)[C@]2(C)CC[C@H]1O	x	11%	x	x	x	x
O=C(CCCN1C(=O)c2cccc3cccc(c23)C1=O)N1CCN(c2ccc(F)cc2)CC1	20%	-14%	5%	-54*	16µM*	u
CCc1ccc(CN(C)C(=O)NC(c2ccc3c(c2)OCCCO3)C(C)C)cc1 (stereo not drawn)	x	-12%	x	x	x	x
C=C(C)CN(CC)C(=O)c1coc(CN2CCN(C/C=C/c3ccccc3)CC2)n1	x	54%	x	x	x	x
CC(NCC(=O)Nc1cc(S(=O)(=O)N2CCCCCC2)ccc1Cl)c1ccccc1 (stereo not drawn)	-24%	-19%	u	-10	13µM*	18µM*
CC[C@H]1CN(Cc2ccc(OC)cc2O)CC[C@H]1CC(=O)N(C)CC#N	x	-10%[176 µM]	x	x	x	x
COc1ccc(-c2cn3nc(N4CCCC(C(=O)Nc5ccccc5F)C4)sc3n2)cc1 (stereo not drawn)	x	0%	x	x	15µM*	21µM*
COc1ccc(S(=O)(=O)N2CCOC2CNC(=O)C(=O)NCCc2ccc(OC)c(OC)c2)cc1 (stereo not drawn)	-10%	12%	-2%	0	u	16µM*
Cc1ccc(COc2cccc3cc(-c4noc(-c5ccc(C)cc5)n4)c(=O)oc23)cc1	x	-14%	x	x	u	-19%
CCCNC(=O)c1ccc(N2CCC3(CC2)CC(c2ccccc2)=NO3)c(NC(=O)Cc2ccc(F)cc2)c1	-9%	-7%	2%	3	18µM*	u
COc1ccc(Nc2c(-c3ccc(Cl)cc3)nc3cnccn23)cc1OC	x	u	x	x	u	-3%
COc1ccccc1CNS(=O)(=O)c1ccc2[nH]c3c(c2c1)CCCCC3	x	10%	x	x	7.3µM*	10µM*
Cc1cc(C)c(S(=O)(=O)N2CCCC(C(=O)NCCC3=CCCCC3)C2)c(C)c1 (stereo not drawn)	-7%	-17%	-1%[9.24 µM]	-6	21µM*	u
COc1ccc(C2(C(=O)NC3CCCc4c3[nH]c3c(Cl)cccc43)CCOCC2)cc1 (stereo not drawn)	x	-15%	x	x	x	x
SMILES	HT1080 IDH1KD tx	12-LOX inh	HT1080NT lethal	IL1B secr inh	TDP1 cell noCPT	TDP1 cell CPT
COc1ccc(C(=O)N(CN2CCCC2=O)c2ccc(C)cc2)cc1	-10%	-22%	-4%	22	15µM*	u
Cc1cccc(C(=O)NCCS(=O)(=O)Cc2ccccc2)c1	x	-2%	x	x	x	x
COc1ccc(-c2nc(CSC(C)C(=O)Nc3ccccc3)co2)cc1 (stereo not drawn)	x	-7%	x	x	x	x
CCC1(C)CC(CCNS(=O)(=O)c2ccc(C)cc2)(c2ccc(C)cc2)CCO1 (stereo not drawn)	u	u	u	-9	29µM*	18µM*
CNS(=O)(=O)c1ccc(Oc2ccc(S(=O)(=O)NC)cc2)cc1	-11%	156%	-12%	-7	u	15µM*
COc1ccc(C(=O)C(CCCCC(CN(C)C)C(=O)c2ccc(OC)cc2)CN(C)C)cc1 (stereo not drawn)	u	-21%	-14%	-10	5.8µM*	21µM*
O=C(NC1CCCCC1)c1ccc2c(c1)N(Cc1ccc(Cl)cc1)C(=O)c1ccccc1S2(=O)=O	x	-24%	x	x	-28%	-18%
Cc1ccc(C(=O)N/C(=C\c2cccs2)c2nc3ccccc3[nH]2)cc1	-8%	-8%	-9%	24	u	16µM*
Cc1ccc(C(=O)Nc2ccsc2C(=O)O)cc1	-23%	416%	-26%	-28	15µM*	u
COc1cc(CC(=O)NCCc2ccc(S(N)(=O)=O)cc2)cc(OC)c1OC	9%	-26%	15%	22	3%	-4%
CCN(CC)S(=O)(=O)c1cccc(C(=O)Nc2ccc(C#N)cc2)c1	-19%	-4%	-2%	-16	8.2µM*	u
COc1ccc(CCNc2cc(C)nc3c(-c4ccccc4)cnn23)cc1OC	u	1%	-20%	u	29µM*	u
Cc1[nH]c2ccccc2c1/C=N/NC(N)=S	23%	11%	7%	-18	7%	-5%
S=C(NNC(=S)NC1CCCCC1)NC1CCCCC1	x	-8%	x	x	x	x
N#Cc1nc(COc2ccc(Br)cc2)oc1N1CCCCCC1	-10%	u	-22%	-21	16µM*	15µM*
Cc1ccc(S(=O)(=O)N2CCOC2CNC(=O)C(=O)NCc2ccc(Cl)cc2)cc1 (stereo not drawn)	-4%	-16%	-5%	0	21µM*	u
CCc1ccc(OCCNC(=O)c2ccccc2SCc2ccccc2)cc1	u	24%	-24%	-10	21µM*	u
Cc1ccc(NC(=O)C2CCN(S(=O)(=O)c3cccc4nsnc34)CC2)cc1F	x	-24%	x	x	-26%	u
